We go through eleven compounds from PubChem BioAssay.

Test [1] in a line: E. coli DRC41 culture turbidity changes, primary screen, E. coli filamentation inducer project, strain DRC41, OD650, 48 h (AID 1152).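 Note: E. coli MC1000 strain DRC41 lacking acrAB efflux pump and sulA.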 The settings on record: E. coli DRC41 (acrAB sulA), higher = more signal, called active from +8 up or from −8 down.
Test [2] is described as follows: small-molecule binders of probe aLefty1, primary screen, biochemical, small-molecule microarray, 635/667 nm fluorescence (AID 1153).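 Note: score merges spot fluorescence with signal-to-noise ratio from the scanned slide images.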 To be noted: higher = more signal.
Test [3] can be described thus: PSAC antagonists in infected red cells, primary screen, cell-based, P. falciparum Indochina, OD700, 1 h (AID 1154). The settings on record: P. falciparum Indochina infected RBC osmotic lysis, higher = more signal, called active from +8 up or from −8 down.
Test [4] can be described thus: PSAC antagonists in infected red cells, primary screen, cell-based, P. falciparum Indochina, OD700, 2 h (AID 1155).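 Note: lysis reports solute entry through the parasite surface anion channel PSAC; channel blockers reduce lysis of infected cells.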 To be noted: P. falciparum Indochina infected erythrocytes, osmotic lysis OD700; higher = more signal, called active from +8 up or from −8 down.
A short description of test [5]: osmotic lysis modulators in infected erythrocytes, primary screen, PSAC antagonist project, cell-based, P. falciparum Indochina, OD700, 3 h (AID 1156). To be noted: higher = more signal, called active from +8 up or from −8 down.
Test [6] can be described thus: PSAC antagonists in infected red cells, primary screen, cell-based, P. falciparum Indochina, OD700, 18 h (AID 1157). To be noted: P. falciparum Indochina infected erythrocytes, osmotic lysis OD700, 18 h; higher = more signal, called active from +8 up or from −8 down.
A short description of test [7]: modulators of S6 phosphorylation in cells, primary screen, cell-based, A549, cytoblot, luminescence, serum-stimulated (AID 1158).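 Note: serum-stimulated A549 lung adenocarcinoma cells; signal is phosphorylated S6 detected by cytoblot immunostaining with HRP secondary.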 The settings on record: A549 phospho-S6 cytoblot, 5 h, higher = more signal.
Test [8] has as its target NADPH oxidase 2 (Homo sapiens) (UniProt P04839). Put plainly: NOX2-dependent H2O2 signal modulators, primary screen, NOX inhibitor project, cell-based, HEK293-NOX2, PMA-stimulated, Amplex Red fluorescence (AID 1159). Note: test concentration not given here. The settings on record: 45 min, higher = more signal, called active from +8 up or from −8 down.
Test [9] concerns the target NADPH oxidase 4 (Homo sapiens) (UniProt Q9NPH5). Briefly: NOX4-dependent H2O2 signal modulators, primary screen, NOX inhibitor project, cell-based, HEK293-NOX4, tetracycline-induced, Amplex Red fluorescence (AID 1160). The settings on record: 45 min, higher = more signal, called active from +8 up or from −8 down.
The target of test [10] is NADPH oxidase 5 (Homo sapiens) (UniProt Q96PH1). Put plainly: NOX5-dependent H2O2 signal modulators, primary screen, NOX inhibitor project, cell-based, HEK293-NOX5, Amplex Red fluorescence (AID 1161). To be noted: HEK293-NOX5, ionomycin, 45 min, higher = more signal.

Active and inactive are the calls of the source.

Chain of NADPH oxidase 5 (Homo sapiens) (Q96PH1 whole entry, looked up): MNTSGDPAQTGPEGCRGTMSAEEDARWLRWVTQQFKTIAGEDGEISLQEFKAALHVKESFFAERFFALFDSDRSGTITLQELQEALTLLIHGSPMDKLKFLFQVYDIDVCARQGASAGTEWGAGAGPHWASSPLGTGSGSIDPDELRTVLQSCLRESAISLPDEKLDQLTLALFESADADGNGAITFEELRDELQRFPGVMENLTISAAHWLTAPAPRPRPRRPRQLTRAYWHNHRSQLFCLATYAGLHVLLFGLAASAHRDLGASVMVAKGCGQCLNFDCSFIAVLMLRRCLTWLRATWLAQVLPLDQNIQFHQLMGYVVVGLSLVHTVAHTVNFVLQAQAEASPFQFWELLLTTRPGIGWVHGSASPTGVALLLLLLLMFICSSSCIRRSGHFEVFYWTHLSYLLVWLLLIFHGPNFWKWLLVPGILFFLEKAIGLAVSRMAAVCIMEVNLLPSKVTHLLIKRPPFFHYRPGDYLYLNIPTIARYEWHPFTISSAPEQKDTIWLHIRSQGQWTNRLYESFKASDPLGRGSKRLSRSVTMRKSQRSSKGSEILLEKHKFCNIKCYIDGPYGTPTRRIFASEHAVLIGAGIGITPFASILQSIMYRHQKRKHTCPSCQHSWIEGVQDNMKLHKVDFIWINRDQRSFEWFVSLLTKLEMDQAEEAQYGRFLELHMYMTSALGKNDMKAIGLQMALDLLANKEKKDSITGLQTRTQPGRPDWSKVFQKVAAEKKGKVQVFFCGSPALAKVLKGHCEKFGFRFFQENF
Chain of NADPH oxidase 4 (Homo sapiens) (Q9NPH5 whole entry, looked up): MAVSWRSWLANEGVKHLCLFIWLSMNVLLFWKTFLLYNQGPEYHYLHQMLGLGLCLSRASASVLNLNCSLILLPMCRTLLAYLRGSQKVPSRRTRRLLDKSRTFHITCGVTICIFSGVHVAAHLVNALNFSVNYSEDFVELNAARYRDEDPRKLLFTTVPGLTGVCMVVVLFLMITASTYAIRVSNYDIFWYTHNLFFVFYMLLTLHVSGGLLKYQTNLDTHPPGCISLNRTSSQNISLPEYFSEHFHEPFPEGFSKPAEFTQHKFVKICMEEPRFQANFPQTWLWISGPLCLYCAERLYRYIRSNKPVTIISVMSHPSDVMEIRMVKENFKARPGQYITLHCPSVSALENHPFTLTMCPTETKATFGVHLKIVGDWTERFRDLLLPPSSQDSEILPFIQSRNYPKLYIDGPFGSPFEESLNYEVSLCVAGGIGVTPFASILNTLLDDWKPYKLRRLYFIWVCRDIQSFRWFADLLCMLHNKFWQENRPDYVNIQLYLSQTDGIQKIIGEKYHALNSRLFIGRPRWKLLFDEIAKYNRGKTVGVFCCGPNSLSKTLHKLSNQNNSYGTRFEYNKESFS
Chain of NADPH oxidase 2 (Homo sapiens) (P04839 whole entry, looked up): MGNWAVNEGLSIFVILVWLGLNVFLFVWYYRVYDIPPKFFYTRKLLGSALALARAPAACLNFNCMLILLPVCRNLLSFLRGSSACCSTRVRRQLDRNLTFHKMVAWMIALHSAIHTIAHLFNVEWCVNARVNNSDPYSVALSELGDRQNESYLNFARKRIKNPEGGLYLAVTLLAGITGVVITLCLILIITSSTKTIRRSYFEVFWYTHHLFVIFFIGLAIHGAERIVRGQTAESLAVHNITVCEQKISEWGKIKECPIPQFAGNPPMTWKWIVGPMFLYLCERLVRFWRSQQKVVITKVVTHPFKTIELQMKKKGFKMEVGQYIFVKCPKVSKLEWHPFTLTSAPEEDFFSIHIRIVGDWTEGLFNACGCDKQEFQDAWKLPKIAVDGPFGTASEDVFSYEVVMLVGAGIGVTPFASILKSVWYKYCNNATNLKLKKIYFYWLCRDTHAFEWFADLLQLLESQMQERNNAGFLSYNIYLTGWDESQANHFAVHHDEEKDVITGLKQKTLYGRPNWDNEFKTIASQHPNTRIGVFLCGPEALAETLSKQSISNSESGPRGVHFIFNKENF

In the case of `C#CCN(C/C=C/c1ccccc1)[C@H](CO)c1ccccc1`, the z-score in test [1] was -1.3 (inactive); in [3] it was 6.86 (inactive); in test [4], 0.893 (inactive); in test [5], 0.0025 (inactive); in [6], 0.305 (inactive); in test [7], -0.617. The z-score was 0.403 (inactive) in test [8], 0.04 (inactive) in test [9] and -3.98 in test [10]. In addition, the composite z-score in test [2] was -0.241.
For `CO[C@H]1O[C@H](CO)[C@@H](OC(=O)Nc2ccc(Br)cc2)[C@@H]2OC(=O)[C@H](Cc3cccc(Br)c3)C/C=C/C[C@@H](Cc3cccc(Br)c3)C(=O)O[C@@H]12`, the z-score was 1.7 (inactive) in test [1]; 2.13 (inactive) in [3]; 0.623 (inactive) in test [4]; -0.147 (inactive) in test [5]; 0.951 (inactive) in test [6]; 0.0914 in test [7]. In addition, the figures for the z-score in test [8], in test [9] and in test [10] were -1.42 (inactive), -0.686 (inactive) and 0.0667, respectively. The compound further yielded a composite z-score in [2] of -0.007.
On to `C=CCN1C(=O)[C@]2(Cc3ccccc3)N=C(c3ccc(OCCCO)cc3)O[C@@H]2c2ccccc21`, for which the z-score is 0.567 (inactive) in test [1]; 33.1 (active) in test [3]; 30.1 (active) in [4]; 2.14 (inactive) in test [5]; 10.2 (active) in test [6]; -0.204 in [7]. The values for the z-score in test [8], in [9] and in test [10] were -1.78 (inactive), 0.46 (inactive) and 1.07, respectively. In test [2], this compound came in with a composite z-score of 0.43.
In the case of `O=C1C2C=CC(C(O)c3cc(C(F)(F)F)cc(C(F)(F)F)c3)N(Nc3ccccc3)C2C(=O)N1c1ccccc1` (stereo not given), the z-score in test [1] was -0.355 (inactive); in [3] it was 4.95 (inactive); in test [4], 2.77 (inactive); in test [5] it was -2.01 (inactive); in test [6], 2.64 (inactive); in test [7], -0.62. Further, the z-score is 0.376 (inactive) in test [8], -4.65 (inactive) in test [9] and -1.33 in test [10]. In test [2], the composite z-score is 0.345.
As to `O=C1C2C=CC(C(O)c3ccc(F)cc3)N(Nc3ccc([N+](=O)[O-])cc3)C2C(=O)N1c1ccccc1` (stereo not given), the z-score in test [1] is -1.01 (inactive); in [3], 19.7 (active); in test [4], 3.8 (inactive); in [5] it was 0.721 (inactive); in [6], 1.22 (inactive); in test [7], -0.454. Besides, the z-score is -0.95 (inactive) in test [8], -2.96 (inactive) in test [9] and -1.91 in [10]. Moreover, the composite z-score in test [2] came to 0.129.
On to `COC(=O)[C@@]1(Cc2ccc(OC)cc2)[C@H]2c3cc(C(=O)N4CCCC4)n(Cc4nc5ccccc5[nH]4)c3C[C@H]2CN1C(=O)c1ccccc1`, for which the z-score in [1] is -0.945 (inactive); in test [3], 6.92 (inactive); in [4], 1.2 (inactive); in test [5] it was 2.04 (inactive); in [6] it was 1.03 (inactive); in test [7] it was -0.0242. Also, the values for the z-score in [8], in [9] and in [10] were -0.034 (inactive), -0.0265 (inactive) and -3.27, respectively. In test [2], this compound had a composite z-score of 0.388.
On to `C=CC1c2cc(O)c(OC)cc2CCN1Cc1cccc(OC(F)(F)F)c1` (stereo not given), for which the z-score in test [1] was 0.277 (inactive); in test [3], 5.32 (inactive); in [4], 0.544 (inactive); in test [5], 0.2 (inactive); in test [6], 0.451 (inactive); in test [7], -0.318. The figures for the z-score in test [8], in test [9] and in test [10] were -4.69 (inactive), -2.9 (inactive) and -4.4, respectively. This compound also showed a composite z-score in [2] of 0.123.
Regarding `C=CCNC(=O)[C@H]1[C@@H]2C(=O)O[C@@H](c3ccccc3)[C@@H](c3ccccc3)N2[C@@H](c2ccc(OCCO)cc2)[C@]12C(=O)Nc1ccc(C#CCC(C(=O)OC)C(=O)OC)cc12`, the z-score in [1] was -0.283 (inactive); in test [3] it was 3.01 (inactive); in [4], 0.664 (inactive); in test [5], -0.291 (inactive); in test [6] it was 0.117 (inactive); in test [7], -0.602. The z-score in test [8] is 1.48 (inactive); in [9], 1.21 (inactive); in test [10], 0.45. The composite z-score in [2] turned out to be 0.128.
As for `C=C(CCCC)C(=O)CC[C@@H](OC(C)=O)c1ccc(CO)o1`, the z-score was 0.0002 (inactive) in test [1]; 0.113 (inactive) in [3]; 0.0176 (inactive) in test [4]; -1.18 (inactive) in test [5]; 0.184 (inactive) in [6]; -0.0622 in [7]. Also, the z-score in [8] was -1.23 (inactive); in [9], -0.538 (inactive); in [10] it was -2.37. The composite z-score in [2] was -0.0278.
On to `CCCCCN1CC=CC23O[C@@H]4C=CCOC(=O)[C@@H]4[C@H]2C(=O)N(C(C)CO)[C@@H]3C1=O` (stereo not given in full), for which the z-score in test [1] was -0.0744 (inactive); in [3], 0.59 (inactive); in [4], 0.531 (inactive); in test [5], 0.136 (inactive); in test [6], 0.0638 (inactive); in test [7], 1.43. Further, the z-score in test [8] was 0.503 (inactive); in [9], 0.306 (inactive); in [10], 0.938. The compound also yielded a composite z-score in test [2] of -0.103.
As to `N#Cc1ccc(C(O)C2C=CC3C(=O)N(c4ccccc4)C(=O)C3N2Nc2ccccc2F)cc1` (stereo not given), the z-score in test [1] is 0.55 (inactive); in [3], 3.98 (inactive); in [4], -0.245 (inactive); in [5], -0.246 (inactive); in test [6], -0.616 (inactive); in [7] it was 0.179. Moreover, the values for the z-score in test [8], in [9] and in [10] were -1.82 (inactive), -3.54 (inactive) and -2.02, respectively. Besides, the composite z-score in [2] was found to be 0.149.
